# Laboratory results from the supplement of paper PMC8728848.
# This excerpt belongs to a sample that is enriched for the strongest signals.
# B1: BIp1-His (Cryptococcus neoformans) (protein)
# chain: MFTKIFVALFAATAVLSAPVESAEKRITHTGRATFYSPSVGIGACGWQNTDEELVVALNAPQYALNADHNCGQSVRITNEQNGNQEIAKVVDLCPGCNDGDLDMSPALFGALNNNDFDQGVFPISWNFLPRDDTSSSN
# Columns and labels:
# Experiment in all cases: glycan array binding signal (z-score within array); higher = stronger binding
# Settings in all cases: glycan notation: IUPAC condensed, linker removed
# [1] = biological target: Fuc(a1-2)Gal(b1-3)GalNAc
# In short: (§1)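 Negative Z-scores can be read as non-binding. The Z-score is calculated within each array and then averaged across arrays of one protein sequence at different concentrations or buffers and across linkers. Arrays, 3228 in all, were curated from the Consortium for Functional Glycomics database and kept only where the protein sequence was available.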
# [2] = biological target: Fuc(a1-2)Gal(b1-3)GlcNAc(b1-3)[Fuc(a1-2)Gal(b1-3)GlcNAc(b1-6)]GalNAc
# In short: as §1
# [3] = biological target: Fuc(a1-2)[Gal(a1-3)]Gal(b1-3)GlcNAc(b1-6)GalNAc
# In short: as §1
# [4] = biological target: Fuc(a1-2)[Gal(a1-3)]Gal(b1-4)[Fuc(a1-3)]GlcNAc(b1-3)GalNAc
# In short: as §1
# [5] = biological target: Fuc(a1-3)[Gal(b1-4)]GlcNAc
# In short: as §1
# [6] = biological target: Fuc(a1-3)[Gal(b1-4)]GlcNAc(b1-6)GalNAc
# In short: as §1
# [7] = biological target: Fuc(a1-3)[Gal(b1-4)]GlcNAc(b1-6)[Gal(b1-3)GlcNAc(b1-3)]Gal(b1-4)Glc
# In short: as §1
# [8] = biological target: Fuc(a1-3)[Gal3S(b1-4)]GlcNAc6S
# In short: as §1
# [9] = biological target: Gal(a1-3)Gal(b1-4)Glc
# In short: as §1
# [10] = biological target: Gal(b1-3)GalNAc(b1-3)Gal(a1-4)Gal(b1-4)Glc
# In short: as §1
# [11] = biological target: Gal(b1-3)[GlcNAc(b1-6)]GalNAc
# In short: as §1
# [12] = biological target: Gal(b1-4)GlcNAc(b1-2)Man(a1-3)[GlcNAc(b1-4)][Gal(b1-4)GlcNAc(b1-2)Man(a1-6)]Man(b1-4)GlcNAc(b1-4)GlcNAc
# In short: as §1
# [13] = biological target: Gal(b1-4)GlcNAc(b1-2)[Gal(b1-4)GlcNAc(b1-6)]Man(a1-6)[Gal(b1-4)GlcNAc(b1-2)Man(a1-3)]Man(b1-4)GlcNAc(b1-4)GlcNAc
# In short: as §1
# [14] = biological target: Gal(b1-4)GlcNAc(b1-2)[Gal(b1-4)GlcNAc(b1-6)]Man(a1-6)[GlcNAc(b1-4)][Gal(b1-4)GlcNAc(b1-2)[Gal(b1-4)GlcNAc(b1-4)]Man(a1-3)]Man(b1-4)GlcNAc(b1-4)[Fuc(a1-6)]GlcNAc
# In short: as §1
# [15] = biological target: Gal(b1-4)GlcNAc(b1-3)Gal(b1-4)GlcNAc(b1-2)Man(a1-3)[Gal(b1-4)GlcNAc(b1-3)Gal(b1-4)GlcNAc(b1-2)Man(a1-6)]Man(b1-4)GlcNAc(b1-4)[Fuc(a1-6)]GlcNAc
# In short: as §1
# [16] = biological target: Gal(b1-4)GlcNAc(b1-3)Gal(b1-4)GlcNAc(b1-2)[Gal(b1-4)GlcNAc(b1-3)Gal(b1-4)GlcNAc(b1-6)]Man(a1-6)[Gal(b1-4)GlcNAc(b1-3)Gal(b1-4)GlcNAc(b1-2)Man(a1-3)]Man(b1-4)GlcNAc(b1-4)[Fuc(a1-6)]GlcNAc
# In short: as §1
# [17] = biological target: Gal(b1-4)GlcNAc(b1-3)Gal(b1-4)GlcNAc(b1-3)Gal(b1-4)GlcNAc(b1-2)Man(a1-3)[Gal(b1-4)GlcNAc(b1-3)Gal(b1-4)GlcNAc(b1-3)Gal(b1-4)GlcNAc(b1-2)Man(a1-6)]Man(b1-4)GlcNAc(b1-4)GlcNAc
# In short: as §1
# [18] = biological target: Gal(b1-4)GlcNAc(b1-3)Gal(b1-4)GlcNAc(b1-3)Gal(b1-4)GlcNAc(b1-2)[Gal(b1-4)GlcNAc(b1-3)Gal(b1-4)GlcNAc(b1-3)Gal(b1-4)GlcNAc(b1-6)]Man(a1-6)[Gal(b1-4)GlcNAc(b1-3)Gal(b1-4)GlcNAc(b1-3)Gal(b1-4)GlcNAc(b1-2)Man(a1-3)]Man(b1-4)GlcNAc(b1-4)[Fuc(a1-6)]GlcNAc
# In short: as §1
# [19] = biological target: Gal(b1-4)GlcNAc(b1-3)Gal(b1-4)GlcNAc(b1-3)Gal(b1-4)GlcNAc(b1-3)Gal(b1-4)GlcNAc(b1-2)Man(a1-3)[Gal(b1-4)GlcNAc(b1-3)Gal(b1-4)GlcNAc(b1-3)Gal(b1-4)GlcNAc(b1-3)Gal(b1-4)GlcNAc(b1-2)Man(a1-6)]Man(b1-4)GlcNAc(b1-4)[Fuc(a1-6)]GlcNAc
# In short: as §1
# [20] = biological target: Gal3S6S(b1-4)GlcNAc6S
# In short: as §1
# [21] = biological target: GalNAc(a1-3)GalNAc(b1-3)Gal(a1-4)Gal(b1-4)GlcNAc
# In short: as §1
# [22] = biological target: GalNAc(b1-4)Gal(b1-4)Glc
# In short: as §1
# [23] = biological target: GalNAc(b1-6)GalNAc
# In short: as §1
# [24] = biological target: GlcNAc(a1-4)Gal(b1-4)GlcNAc(b1-3)Gal(b1-4)GlcNAc
# In short: as §1
# [25] = biological target: GlcNAc(a1-4)Gal(b1-4)GlcNAc(b1-3)Gal(b1-4)[Fuc(a1-3)]GlcNAc(b1-3)Gal(b1-4)[Fuc(a1-3)]GlcNAc
# In short: as §1
# [26] = biological target: GlcNAc(b1-3)Gal(b1-4)GlcNAc(b1-2)Man(a1-3)[GlcNAc(b1-3)Gal(b1-4)GlcNAc(b1-2)Man(a1-6)]Man(b1-4)GlcNAc(b1-4)GlcNAc
# In short: as §1
# [27] = biological target: GlcNAc(b1-3)Gal(b1-4)GlcNAc(b1-3)Gal(b1-4)GlcNAc(b1-2)Man(a1-3)[GlcNAc(b1-3)Gal(b1-4)GlcNAc(b1-3)Gal(b1-4)GlcNAc(b1-2)Man(a1-6)]Man(b1-4)GlcNAc(b1-4)GlcNAc
# In short: as §1
# [28] = biological target: GlcNAc(b1-3)Gal(b1-4)GlcNAc(b1-3)Gal(b1-4)GlcNAc(b1-2)[GlcNAc(b1-3)Gal(b1-4)GlcNAc(b1-3)Gal(b1-4)GlcNAc(b1-6)]Man(a1-6)[GlcNAc(b1-3)Gal(b1-4)GlcNAc(b1-3)Gal(b1-4)GlcNAc(b1-2)Man(a1-3)]Man(b1-4)GlcNAc(b1-4)[Fuc(a1-6)]GlcNAc
# In short: as §1
# [29] = biological target: GlcNAc(b1-3)Gal(b1-4)GlcNAc(b1-3)Gal(b1-4)GlcNAc(b1-3)Gal(b1-4)GlcNAc(b1-2)Man(a1-3)[GlcNAc(b1-3)Gal(b1-4)GlcNAc(b1-3)Gal(b1-4)GlcNAc(b1-3)Gal(b1-4)GlcNAc(b1-2)Man(a1-6)]Man(b1-4)GlcNAc(b1-4)GlcNAc
# In short: as §1
# [30] = biological target: GlcNAc(b1-3)Gal(b1-4)GlcNAc(b1-3)Gal(b1-4)GlcNAc(b1-3)Gal(b1-4)GlcNAc(b1-2)Man(a1-3)[GlcNAc(b1-3)Gal(b1-4)GlcNAc(b1-3)Gal(b1-4)GlcNAc(b1-3)Gal(b1-4)GlcNAc(b1-2)Man(a1-6)]Man(b1-4)GlcNAc(b1-4)[Fuc(a1-6)]GlcNAc
# In short: as §1
binder,measurement,setting,value
B1,glycan array binding signal (z-score),[1],-0.387
same,glycan array binding signal (z-score),[2],-0.401
same,glycan array binding signal (z-score),[3],-0.487
same,glycan array binding signal (z-score),[4],0.249
same,glycan array binding signal (z-score),[5],0.066
same,glycan array binding signal (z-score),[6],-0.576
same,glycan array binding signal (z-score),[7],-0.013
same,glycan array binding signal (z-score),[8],-0.121
same,glycan array binding signal (z-score),[9],-0.171
same,glycan array binding signal (z-score),[10],0.446
same,glycan array binding signal (z-score),[11],0.127
same,glycan array binding signal (z-score),[12],-0.105
same,glycan array binding signal (z-score),[13],0.266
same,glycan array binding signal (z-score),[14],-0.02
same,glycan array binding signal (z-score),[15],2.12
same,glycan array binding signal (z-score),[16],0.623
same,glycan array binding signal (z-score),[17],1.97
same,glycan array binding signal (z-score),[18],3.26
same,glycan array binding signal (z-score),[19],2.08
same,glycan array binding signal (z-score),[20],1.12
same,glycan array binding signal (z-score),[21],-0.181
same,glycan array binding signal (z-score),[22],0.482
same,glycan array binding signal (z-score),[23],-0.887
same,glycan array binding signal (z-score),[24],-0.297
same,glycan array binding signal (z-score),[25],2.19
same,glycan array binding signal (z-score),[26],-0.301
same,glycan array binding signal (z-score),[27],1.87
same,glycan array binding signal (z-score),[28],2.23
same,glycan array binding signal (z-score),[29],2.51
same,glycan array binding signal (z-score),[30],3.44
